# PubChem BioAssay AID620 (Sanford-Burnham Center for Chemical Genomics, 2007)
# Hit rate of the full screen: of about 87,000 compounds, about 360 (0.41%) were called active. No stated cut-off is given here; in the data, active means cytotoxicity above about 50%; inactive means the rest. For the sample, actives were picked, then their nearest neighbours and some compounds at random.
# Assay: HT1080 cell viability loss – fluorescence readout (AID 620);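 further: cells exposed to compound overnight then 4 h with Alamar Blue; 0% = vehicle DMSO and 100% = killing control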
# Conditions: at 10 µM, active compounds read high
row,SMILES,cytotoxicity
1,c1ccc(-c2cn3c(n2)CCc2ccc4cccnc4c2-3)cc1,37% (inactive)
2,COc1ccccc1NC(=O)CSc1nnc(COc2ccc(Cl)cc2)n1Cc1ccco1,-2% (inactive)
3,CNC(=O)CSc1nnc(-c2ccco2)n1-c1ccccc1OC,25.4% (inactive)
4,COc1ccc(-n2nnnc2-c2ccccc2)cc1,58.8% (active)
5,CCOC(=O)c1ccc(NC(=O)c2c(C)[nH]c(C(=O)OCC)c2C)cc1,5.5% (inactive)
6,CCCCOC(=O)c1ccc(NC(=O)CSc2nncn2C)cc1,61.2% (active)
7,O=C(O)CNc1nc(-c2ccccc2)nc2ccccc12,-10.9% (inactive)
8,O=C(CCl)N(c1ccc(Cl)cc1)c1c[nH]c2ccccc12,100% (active)
9,CCOc1ccc2nc(SCC(=O)NC(=O)NCc3ccco3)[nH]c2c1,-12.9% (inactive)
10,COc1ccc(-c2cc(C(F)(F)F)nc(S(C)(=O)=O)n2)cc1,11.7% (inactive)
11,CSCCOC(=O)c1[nH]c2c(c1C)C(=O)CC(c1ccco1)C2 (configuration not stated),62.4% (active)
12,COc1ccc(Br)cc1CN1CCCC(C(=O)N2CCCCCC2)C1 (configuration not stated),1.9% (inactive)
13,COc1cc(NC(=O)CN2C(=O)NC(C)(CC(C)C)C2=O)cc(OC)c1 (configuration not stated),-7.9% (inactive)
14,COc1ccc(C(=O)N2CCN(c3cccc(Cl)c3)CC2)c(OC)c1,15.6% (inactive)
15,COC(=O)c1ccc(Oc2nc(C)cc(Oc3ccccc3)n2)cc1,11.3% (inactive)
16,CCOc1ccccc1N1CCN(C(=O)C2c3ccccc3Oc3ccccc32)CC1,-0.5% (inactive)
17,CSC1CCCCC1(O)CSc1nc2ccccc2o1 (configuration not stated),-0.9% (inactive)
18,CC(C(=O)Oc1ccc2c(c1)OCO2)N1C(=O)c2ccccc2C1=O (configuration not stated),3.4% (inactive)
19,Cn1ncc(N=Cc2ccc([N+](=O)[O-])cc2)c1C(=O)N1CCOCC1,-3.9% (inactive)
20,Cc1onc(-c2ccccc2)c1C(=O)Nc1ccccc1N1CCOCC1,3.3% (inactive)
21,COC(=O)C1=C(C)N(CCc2ccccc2)C(=O)C1(NS(=O)(=O)c1ccc(NC(C)=O)cc1)C(F)(F)F (configuration not stated),-19.4% (inactive)
22,Cn1c(=O)c2c(nc(CN3CCN(c4ccccc4)CC3)n2CCN2CCOCC2)n(C)c1=O,8.9% (inactive)
23,Cc1ccc(-n2c(SCC(=O)OC(C)C)nnc2-c2cnccn2)cc1,0.6% (inactive)
24,Cc1nnc(NC(=O)CSc2nccn2-c2cccc(C)c2C)s1,54.7% (active)
25,Cc1nn(-c2ccc(F)cc2)c2sc(C(=O)N3CCCCCC3)cc12,-14% (inactive)
26,CC(NS(=O)(=O)c1ccc(OCC(=O)N2CCOCC2)cc1)c1ccccc1 (configuration not stated),0.3% (inactive)

row,SMILES,cytotoxicity
1,COc1ccc(N2CC(O)=C(c3nc4ccccc4s3)C2=N)c(OC)c1,-0.1% (inactive)
2,Nc1cccc(-c2nc3ccccc3[nH]2)c1,-3.9% (inactive)
3,CCOC(=O)C(C)Oc1cccc2c(=O)n(CC(=O)N3CCc4ccccc43)ccc12 (configuration not stated),4.2% (inactive)
4,CCOc1ccc2nc(NC(=O)C3CCN(c4cnccn4)CC3)sc2c1,-5.6% (inactive)
5,CCN1CCCC1CNC(=O)CN1C(=O)COc2ccc(C)cc21 (configuration not stated),-4.1% (inactive)
6,CN1CCN(CCCN2c3ccccc3Sc3ccc(Cl)cc32)CC1,6% (inactive)
7,N#CC1=C(N)Oc2c(ccc3ccccc23)C1c1cccs1 (configuration not stated),65.3% (active)
8,Cc1ccc(C(=O)N2CCN(c3cccc(Cl)c3)CC2)cc1C,-5.4% (inactive)
9,Cn1c(SCC(=O)NCCNC(=O)CSc2nnc(C(F)(F)F)n2C)nnc1C(F)(F)F,5.9% (inactive)
10,CCCCS(=O)(=O)/C=C/[C@H]1[C@H](S(=O)(=O)CCCC)[C@H]2C=C[C@@H]1C2,0.3% (inactive)
11,COC(=O)C1=C(C)C(c2ccc(OC)cc2OC)NC(=O)N1 (configuration not stated),2.9% (inactive)
12,COc1cc(NS(=O)(=O)c2ccc(OC)c(C)c2C)c(OC)cc1Cl,55.1% (active)
13,COc1ccccc1N1CCN(C(=O)c2ccc(Cl)c(S(=O)(=O)NCc3ccco3)c2)CC1,56.3% (active)
14,Cc1cc(C)c(C)c(S(=O)(=O)NCC(=O)N2CCCC2)c1C,6.8% (inactive)
15,COC(=O)Nc1nc2ccc(Sc3ccccc3)cc2[nH]1,62.2% (active)
16,Cc1ccc(NC(=O)C2(N(CC(C)C)C(=O)Cn3nnnc3N)CCCCC2)cc1,3% (inactive)
17,CSc1nc2ccc(S(=O)(=O)N(C)C)cc2s1,-0.9% (inactive)
18,O=C(CSCc1c(Cl)cccc1Cl)NCc1ccco1,6.4% (inactive)
19,CC(C)(C)C(=O)Nc1sc2c(c1C#N)CCCCC2,5.8% (inactive)
20,O=C(CSc1nc2ncc(Br)cc2[nH]1)Nc1ccc2c(c1)OCO2,2.1% (inactive)
21,Cc1ccc2c(c1)c1c3n2CCN(C(=O)Cn2c(-c4ccccc4)noc2=O)C3CCC1 (configuration not stated),4.8% (inactive)
22,COc1ccc(C2C3=C(CC(C)(C)CC3=O)Oc3ncn(CCCn4ccnc4)c(=N)c32)cc1 (configuration not stated),20.5% (inactive)
23,COC(=O)Nc1cc(C)nc2ccccc12,-9.1% (inactive)
24,COc1cc(C2=NOC(C(=O)NCc3cccs3)C2)cc(OC)c1OC (configuration not stated),58.1% (active)
25,Nc1nonc1C(=O)NCCNCc1cc(Br)ccc1OCc1ccccc1F,99.7% (active)
26,CCOC(=O)c1c(C)[nH]c(C(=O)OCC(=O)N2CCc3ccccc32)c1C,-4.1% (inactive)

row,SMILES,cytotoxicity
1,CC1=CC(C)(C)Nc2ccc(OC(=O)c3cccnc3)cc21,14.7% (inactive)
2,Cc1ccc(S(=O)(=O)NCc2cccnc2)s1,-11.9% (inactive)
3,COC(=O)CSc1cc(C)nc(SC)n1,-7.3% (inactive)
4,CCN(CC)C(=O)CN(C#N)c1nc(OC)nc(N(C)C)n1,5.3% (inactive)
5,CCn1c(CC(=O)Nc2ccc(C)c(Cl)c2)nnc1SCC(=O)Nc1nc(C)cs1,-12.9% (inactive)
6,O=C1C=C(N(CCO)CCO)C2(CCCCC2)O1,-7.3% (inactive)
7,O=C(CSc1nc2ccccc2o1)c1ccccc1,-3.2% (inactive)
8,CCn1cnc2cc(NS(=O)(=O)c3ccc(C)cc3)ccc21,11.7% (inactive)
9,Cc1ccc(Cn2c(-n3nc(C)cc3C)nc3c2c(=O)[nH]c(=O)n3C)cc1,-7.9% (inactive)
10,O=C(CSc1nnc(COc2ccc(Cl)cc2)o1)N1CCN(c2ccccc2)CC1,1.3% (inactive)
11,COc1cc(NC(=O)COc2ccc(F)cc2)nc(OC)n1,5% (inactive)
12,CCOC(=O)c1c(C)sc2c1N(C(=O)CCl)c1cc(Cl)ccc1S2,87.2% (active)
13,COc1cccc(-n2c(Cc3cc(=O)[nH]c(=O)[nH]3)nnc2SCC(=O)N2CCCC2)c1,3.9% (inactive)
14,O=S(=O)(Nc1cccc2c1ccc1cccn12)c1cccs1,-4.6% (inactive)
15,CN1CCN(c2ccc(Cl)cc2NS(=O)(=O)c2ccccc2Cl)CC1,-1.9% (inactive)
16,CCC(Oc1ccccc1)C(=O)Nc1nnc(C)s1 (configuration not stated),-5.1% (inactive)
17,Cc1noc(C)c1CSc1nc2[nH]ncc2c(=O)n1-c1ccccc1,60.4% (active)
18,Cc1cc(C(C)(C)C)nc2[nH]n(-c3ccccc3)c(=O)c12,-2.1% (inactive)
19,CC1CC(C)CN(C(=O)c2ccccc2Nc2ccc(SC(F)F)cc2)C1 (configuration not stated),-5.3% (inactive)
20,COc1cccc(-n2c(SC)nnc2-c2c[nH]c3ccccc23)c1,6.9% (inactive)
21,COc1ccc(CCNC(=O)CSc2nnnn2-c2ccccc2OC)cc1OC,1% (inactive)
22,CC(=O)n1nc(-c2ccccc2)nc1NCc1ccc(F)cc1,-1.3% (inactive)
23,COc1ccc2[nH]c(=O)c(C(c3nnnn3C3CCCC3)N3CCN(Cc4ccc5c(c4)OCO5)CC3)cc2c1 (configuration not stated),-0.4% (inactive)
24,O=S(=O)(c1ccc(Cl)cc1)N1c2ccccc2Oc2nc3ccccc3nc21,3.8% (inactive)
25,Cc1nnc(SCCn2c(N3CCN(C)CC3)nc3c2c(=O)n(C)c(=O)n3C)s1,-3.5% (inactive)
26,Cc1noc(C)c1S(=O)(=O)N1CCCC(C(=O)NCc2ccccn2)C1 (configuration not stated),3.9% (inactive)

row,SMILES,cytotoxicity
1,CN(C(=O)c1cc2n(n1)C(C(F)(F)F)CC(c1ccco1)N2)c1ccc(OC(F)(F)F)cc1 (configuration not stated),-1.6% (inactive)
2,CC(C)Cn1c(N)c(S(=O)(=O)c2cccs2)c2nc3ccccc3nc21,30.5% (inactive)
3,Cc1ccc(-c2noc(CCC(=O)NCc3ccco3)n2)cc1,64% (active)
4,O=C(C1CC1)N1CCN=C1SCc1ccccc1Cl,-3.4% (inactive)
5,COc1ccc(C(=O)Nc2nc3ccccc3[nH]2)cc1OC,0.5% (inactive)
6,CC[C@]1(O)CC2CN(CCc3c([nH]c4ccccc34)[C@@](C(=O)OC)(c3cc4c(cc3OC)N(C=O)[C@H]3[C@@](O)(C(=O)OC)[C@H](OC(C)=O)[C@]5(CC)C=CCN6CC[C@]43[C@@H]65)C2)C1 (some centres not stated),65.8% (active)
7,Cc1cccc(NC(=O)c2ccc(S(=O)(=O)N(C)C)cc2)n1,36.5% (inactive)
8,COc1ccc(-n2nnnc2SCC(=O)NCCc2ccc(OC)c(OC)c2)cc1,-21.1% (inactive)
9,Oc1ccc(-c2nc(-c3ccc(O)c(O)c3)cs2)cc1,61.2% (active)
10,O=C(c1ccccc1F)N1CCN(c2cccc(C(F)(F)F)c2)CC1,-6.8% (inactive)
11,O=C(Nc1ccccc1)N1CCCC2CCCCC21 (configuration not stated),6.5% (inactive)
12,Cc1nn(C)c(C)c1NC(=O)c1ccnn1C,-16.7% (inactive)
13,COC(=O)[C@H](CCSC)NC(=O)Nc1ccc(OC)c(Cl)c1,-10.8% (inactive)
14,COc1ccc(Nc2cc(C)nc(-n3nc(C)cc3C)n2)cc1,65.9% (active)
15,CCOc1ccc(NC(=O)c2cnccn2)cc1,-17% (inactive)
16,CCOC(=O)CSC1=C(C#N)C(c2ccc(C)o2)CC(=O)N1 (configuration not stated),59.5% (active)
17,COc1ccccc1NC(=O)c1ccc(NS(C)(=O)=O)cc1,-6.8% (inactive)
18,CN(C)CC(=O)c1c[nH]c2ccccc12,-5.2% (inactive)
19,O=C(Nc1ccccc1N1CCCCC1)c1ncoc1-c1ccc(F)cc1,-6.7% (inactive)
20,NC(=O)Nc1ccc(Oc2c(F)c(F)c(F)c(F)c2F)cc1,6% (inactive)
21,CCOC(=O)CSC1=C(C#N)C(c2ccc(Cl)cc2)CC(=O)N1 (configuration not stated),2.7% (inactive)
22,COC(=O)c1cc2ccsc2n1Cc1cc(=O)n2ccccc2n1,60.2% (active)
23,Cc1ccc(-c2noc(-c3ccccc3C(=O)N3CCOCC3)n2)cc1,-2.2% (inactive)
24,Cc1ccc(S(=O)(=O)Nc2cccc3ncccc23)s1,54.9% (active)
